Results reported in PubChem BioAssay (NCI).
About 79,000 compounds went through this panel and 15% of them were active in at least one assay; those are over-represented in the sample as a whole. The source made the active and inactive calls. Rule as the data show it: active = growth inhibition above about 70%; inactive = the rest.

Tests used:
[1] = NCI Yeast Anticancer Drug Screen. Data for the rad52 strain (AID 147);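 also: 0% = growth of vehicle-treated control cultures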; conditions: S. cerevisiae rad52 mutant growth inhibition, active compounds read high
In short: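 Screen used a yeast mutant impaired in DNA repair. After compound exposure, growth was measured. Values reflect inhibition compared with vehicle-treated cells.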

[2] = NCI Yeast Anticancer Drug Screen. Data for the wt1 strain (AID 149);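 also: 0% = growth of vehicle-treated wt1 cultures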; conditions: S. cerevisiae wt1 strain (SPY 50644) growth inhibition, active compounds read high
In short: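 Measured: growth of wt1 yeast under compound versus vehicle treatment, reported as inhibition.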

[3] = NCI Yeast Anticancer Drug Screen. Data for the rad50EPP+ strain (AID 151);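 also: 0% = growth of vehicle-treated control cultures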; conditions: S. cerevisiae rad50 mutant strain, active compounds read high
In short: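 Exposing the rad50EPP+ strain to each compound, growth was compared with vehicle-only cultures to give inhibition.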

[4] = NCI Yeast Anticancer Drug Screen. Data for the rad50 strain (AID 155);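 also: 0% = growth of vehicle-only cultures of the same strain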; conditions: S. cerevisiae rad50 strain growth inhibition, active compounds read high
In short: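 Growth of the mutant yeast was measured after compound exposure and referenced to vehicle-treated cultures.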

[5] = NCI Yeast Anticancer Drug Screen. Data for the mec2-1 strain (AID 157); conditions: S. cerevisiae mec2-1 strain, active compounds read high
In short: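 Readout is yeast growth inhibition, normalised to vehicle-treated controls, in the mec2-1 strain exposed to compound.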

[6] = NCI Yeast Anticancer Drug Screen. Data for the rad14 strain (AID 159);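 also: 0% = growth of vehicle-treated control cultures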; conditions: S. cerevisiae rad14 strain growth inhibition, active compounds read high
In short: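 Here, inhibition of yeast growth was measured after compound exposure, using a strain with a genetic defect in DNA damage repair and vehicle-treated cultures as the reference.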

[7] = NCI Yeast Anticancer Drug Screen. Data for the sgs1 mgt1 strain (AID 161);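 also: 0% = growth of cultures given vehicle only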; conditions: S. cerevisiae sgs1 mgt1 strain, active compounds read high
In short: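 Compounds are added to genetically altered yeast, and growth is compared with cultures given vehicle alone to give percent inhibition.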

[8] = NCI Yeast Anticancer Drug Screen. Data for the CLN2oe strain (AID 163);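 also: 0% = growth of vehicle-only control cultures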; conditions: S. cerevisiae CLN2oe strain, active compounds read high
In short: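 Values reflect how much compound exposure reduced yeast growth, referenced to vehicle-exposed cells. Assay organism is a strain with a defined genetic change affecting cell-cycle control.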

[9] = NCI Yeast Anticancer Drug Screen. Data for the cln2 rad14 strain (AID 165);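 also: 0% = growth equal to vehicle treated cultures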; conditions: S. cerevisiae cln2 rad14 strain, active compounds read high
In short: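 Relative to vehicle controls, growth inhibition of compound-treated cln2 rad14 yeast was recorded.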

[10] = NCI Yeast Anticancer Drug Screen. Data for the bub3 strain (AID 167); conditions: S. cerevisiae bub3 mutant strain, active compounds read high
In short: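 Whole-cell yeast assay. The mutant strain was incubated with compounds, and growth inhibition was determined by comparison with vehicle-treated cells.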

[11] = NCI Yeast Anticancer Drug Screen. Data for the wt2 strain (AID 169);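 also: 0% = growth of vehicle-treated yeast cultures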; conditions: S. cerevisiae wt2 strain growth inhibition, active compounds read high
In short: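 Values express reduction in yeast growth under compound treatment, referenced to vehicle-treated cells.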

[12] = NCI Yeast Anticancer Drug Screen. Data for the mlh1 strain (AID 171);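 also: 0% = growth of vehicle-treated control cultures of the same strain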; conditions: S. cerevisiae mlh1 strain growth inhibition, active compounds read high
In short: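 Steps: expose the defined-mutant yeast strain to compound; expose a parallel culture to vehicle; measure growth; express compound effect as inhibition relative to the vehicle culture.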

[13] = NCI Yeast Anticancer Drug Screen. Data for the sgs1 strain (AID 173);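 also: 0% = growth of vehicle-only control cultures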; conditions: S. cerevisiae sgs1 mutant, active compounds read high
In short: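 Treat defined-mutant yeast with compound; measure growth; calculate inhibition relative to vehicle-treated cells.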

[14] = NCI Yeast Anticancer Drug Screen. Data for the mlh1 rad18 strain (AID 175); conditions: S. cerevisiae mlh1 rad18 strain growth inhibition, active compounds read high
In short: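 Test agents were incubated with a yeast strain of defined genotype (DNA damage repair defect). Inhibition of growth was derived by comparison with vehicle-exposed cultures.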

[15] = NCI Yeast Anticancer Drug Screen. Data for the rad18 strain (AID 177); conditions: S. cerevisiae rad18 mutant growth inhibition, active compounds read high
In short: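 A genetically defined yeast mutant impaired in DNA damage repair was treated with test compounds, then its growth was measured against cultures receiving vehicle alone.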

[16] = at 5.0 µM (retest, dose inferred, filed as 0.5)
[17] = at 50.0 µM (retest, dose inferred, filed as 5.0)

Measured: growth inhibition

CC1(C)C(=O)OC(n2cc(F)c(=O)[nH]c2=O)C1=O (stereo not drawn)
inactive: [1]; at 1.2 µM -32% | [1]; at 3.7 µM -22% | [1]; at 11.0 µM -27% | [1]; at 33.0 µM -8% | [1]; at 100.0 µM 26% | [2]; at 1.2 µM -39% | [2]; at 3.7 µM -43% | [2]; at 11.0 µM -18% | [2]; at 33.0 µM -36% | [2]; at 100.0 µM 1% | [3]; at 1.2 µM -30% | [3]; at 3.7 µM -29% | [3]; at 11.0 µM -7% | [3]; at 33.0 µM 21% | [3]; at 100.0 µM 56% | [4]; at 1.2 µM -11% | [4]; at 3.7 µM -10% | [4]; [16] 25% | [4]; at 11.0 µM 3% | [4]; at 33.0 µM 17% | [4]; at 50.0 µM 6.6% | [4]; at 100.0 µM 37% | [5]; at 1.2 µM -31% | [5]; at 3.7 µM -5% | [5]; [16] 1% | [5]; at 11.0 µM -11% | [5]; at 33.0 µM 9% | [5]; [17] 34% | [5]; at 50.0 µM 2.95% | [5]; at 100.0 µM 60% | [6]; at 1.2 µM -36% | [6]; at 3.7 µM -37% | [6]; at 11.0 µM -18% | [6]; at 33.0 µM -15% | [6]; at 100.0 µM -8% | [7]; [16] 36% | [7]; at 50.0 µM 30% | [8]; at 1.2 µM 12% | [8]; at 3.7 µM 13% | [8]; at 11.0 µM -1% | [8]; at 33.0 µM 30% | [8]; at 100.0 µM -1% | [9]; [16] 27% | [9]; [17] 45% | [9]; at 50.0 µM 56.8% | [10]; at 1.2 µM 19% | [10]; at 3.7 µM 21% | [10]; [16] 45% | [10]; at 11.0 µM 19% | [10]; at 33.0 µM 37% | [10]; [17] 62% | [10]; at 50.0 µM 27.1% | [10]; at 100.0 µM 39% | [11]; at 1.2 µM 5% | [11]; at 3.7 µM 20% | [11]; at 11.0 µM 17% | [11]; at 33.0 µM 43% | [11]; at 100.0 µM 51% | [12]; at 1.2 µM -14% | [12]; at 3.7 µM -15% | [12]; at 11.0 µM -2% | [12]; at 33.0 µM 19% | [12]; at 100.0 µM 49% | [13]; at 1.2 µM -17% | [13]; at 3.7 µM -13% | [13]; at 11.0 µM -2% | [13]; at 33.0 µM 45% | [13]; at 100.0 µM 67% | [14]; [16] 13% | [14]; [17] 48% | [14]; at 50.0 µM 15.7% | [15]; at 1.2 µM 4% | [15]; at 3.7 µM 8% | [15]; at 11.0 µM 8% | [15]; at 33.0 µM 21% | [15]; at 100.0 µM 28%
active: [4]; [17] 74% | [7]; [17] 80%

Cc1ccc(S(=O)(=O)NNC(=S)Nc2cccc3ccccc23)cc1
inactive: [1]; at 1.2 µM 4% | [1]; at 3.7 µM 2% | [1]; at 11.0 µM 3% | [1]; at 33.0 µM 7% | [1]; at 100.0 µM 6% | [2]; at 1.2 µM -3% | [2]; at 3.7 µM -2% | [2]; at 11.0 µM -1% | [2]; at 33.0 µM 1% | [2]; at 100.0 µM 2% | [3]; at 1.2 µM 10% | [3]; at 3.7 µM 11% | [3]; at 11.0 µM 20% | [3]; at 33.0 µM 15% | [3]; at 100.0 µM 1% | [4]; at 1.2 µM 0% | [4]; at 3.7 µM -4% | [4]; [16] -4% | [4]; at 11.0 µM -10% | [4]; at 33.0 µM 2% | [4]; [17] 16% | [4]; at 50.0 µM 9.65% | [4]; at 100.0 µM 2% | [5]; at 1.2 µM 3% | [5]; at 3.7 µM 2% | [5]; [16] -19% | [5]; at 11.0 µM 4% | [5]; at 33.0 µM 5% | [5]; [17] 33% | [5]; at 50.0 µM -14.4%
